SRC2 inh = human SRC2 (NCOA2) inhibition. AID 651957. actives 0.17% (n = 370,000). Q15596. inhibition, % at 9 µM. HEK293 GAL4-SRC2 luciferase reporter, luminescence;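 active means inhibition above the mean inhibition of all tested compounds plus 3 SD, set per campaign, cut at about 52% in these data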
NR2F2 inh = inhibitors of human COUP-TFII (NR2F2) | HEK293T NGFI-A luciferase reporter, luminescence | inhibition, % at 8.6 µM | actives 0.7% (n = 370,000);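 active means inhibition above a per-plate cutoff, mean inhibition of test wells between control levels plus 3 SD, cut at about 38% in these data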;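 further: cells cotransfected with COUP-TFII expression vector driving the NGFI-A reporter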
Target sequence (P24468 whole entry, looked up): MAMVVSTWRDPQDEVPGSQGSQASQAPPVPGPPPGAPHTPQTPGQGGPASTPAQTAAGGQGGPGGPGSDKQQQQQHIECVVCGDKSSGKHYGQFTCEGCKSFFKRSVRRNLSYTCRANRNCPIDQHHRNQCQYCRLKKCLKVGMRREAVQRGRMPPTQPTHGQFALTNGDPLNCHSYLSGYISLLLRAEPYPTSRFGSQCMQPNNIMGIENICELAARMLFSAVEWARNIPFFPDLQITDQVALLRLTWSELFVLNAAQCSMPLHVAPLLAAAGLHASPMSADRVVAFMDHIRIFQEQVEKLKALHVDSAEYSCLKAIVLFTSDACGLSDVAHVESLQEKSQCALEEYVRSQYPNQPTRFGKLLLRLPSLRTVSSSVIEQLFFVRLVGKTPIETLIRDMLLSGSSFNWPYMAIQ
LRH-1 inv ag = NR5A2 inverse agonism in reporter assay; HEK293T StAR-luciferase reporter, LRH-1 transfected, 24 h; actives 0.13% (n = 360,000); inhibition, % at 3.6 µM; O00482; AID 602396;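 active means inhibition above the mean inhibition of all tested compounds plus 3 SD, cut at about 73% in these data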
NCOA1 inh = inhibitors of human steroid receptor coactivator 1 (SRC1) | AID 588354 | HEK293 GAL4-SRC1 luciferase reporter, luminescence | actives 0.12% (n = 360,000) | Q15788 | inhibition, % at 3.6 µM;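 active means inhibition above the campaign mean plus 3 SD, with each screening campaign given its own cutoff, cut at about 60% in these data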
NCOA3 inh = inhibits human SRC3 coactivator | inhibition, % at 3.6 µM | actives 0.17% (n = 360,000) | Q9Y6Q9 | HEK293 GAL4-SRC3 luciferase reporter, luminescence;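 active means inhibition above a per-campaign cutoff, the mean of all compounds plus 3 SD, cut at about 60% in these data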;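 further: higher means less SRC3-driven luciferase light from the GAL4 reporter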
VP16 Luc counter = VP16 inhibition counter-screen for COUP-TFII; shares compounds with NR2F2 inh; HEK293 Gal4-VP16 luciferase reporter, luminescence; inhibition, % at 8.5 µM; actives 25% (n = 2,500); AID 687007; in the data active means inhibition above about 13%
NR2F2 inh conf = COUP-TFII (NR2F2) inhibition, confirmation assay | actives 45% (n = 2,500) | HEK293 NGFI-A luciferase reporter, luminescence | inhibition, % at 8.5 µM | shares compounds with NR2F2 inh;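 active means mean inhibition over three repeats above a set limit taken from the earlier primary screen, cut at about 38% in these data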
Each line names hits and unclear results; the compound was inactive in the other large screens (follow-up assays come after a bar, where shown). Shown are actives, neighbours in structure and some others; about 0.81% of the full set was active somewhere.

C[C@@H]1O[C@@H](O[C@H]2C[C@@H](O)[C@]3(CO)[C@H]4[C@H](O)C[C@]5(C)[C@@H](C6=CC(=O)OC6)CC[C@]5(O)[C@@H]4CC[C@]3(O)C2)[C@H](O)[C@H](O)[C@H]1O	LRH-1 inv ag 103, NCOA1 inh 88, NCOA3 inh 93 (no result: SRC2 inh, NR2F2 inh)
CCOC(=O)[C@]12Cc3cc(Cl)ccc3[C@H]1N(CC(=O)OC)C(=O)c1ccccc12	none (no result: SRC2 inh, NR2F2 inh, NCOA1 inh, NCOA3 inh)
Cc1nc2cc(-c3ccc(Cl)cc3)nn2c(C)c1CCC(=O)N1CCC2(CC1)OCCO2	SRC2 inh 56
C[C@H]1[C@H](OC(=O)CCC(=O)NCc2ccc(C(=O)O)cc2)O[C@@H]2O[C@@]3(C)CC[C@H]4[C@H](C)CC[C@@H]1C24OO3	LRH-1 inv ag 89, NCOA1 inh 62, NCOA3 inh 72 (no result: SRC2 inh, NR2F2 inh)
CC[C@@H]1C[C@H]2CC[C@H](O2)[C@H](C)C(=O)O[C@@H](C)C[C@@H]2CC[C@@H](O2)[C@@H](C)C(=O)O[C@H](C)C[C@H]2CC[C@H](O2)[C@H](C)C(=O)O[C@@H](C)C[C@@H]2CC[C@@H](O2)[C@@H](C)C(=O)O1	NR2F2 inh 85 (no result: LRH-1 inv ag, NCOA1 inh, NCOA3 inh) | VP16 Luc counter 24 | NR2F2 inh conf 72
CC12CC[C@H]3[C@@H](CCC4(O)C[C@H](O)CCC34/C=N/NC(=O)c3ccccc3Cl)C1(O)CCC2C1=CC(=O)OC1 (stereo partly specified)	none
COC(=O)[C@]12OC[C@]34C([C@@H](O)[C@@H]1O)[C@]1(C)CC(=O)C(O)=C(C)[C@@H]1C[C@H]3OC(=O)[C@H](O)[C@@H]24 (stereo partly specified)	SRC2 inh 61, NR2F2 inh 76, LRH-1 inv ag 99, NCOA1 inh 81, NCOA3 inh 69
CC(C)(C)n1nnnc1C1CN=C(c2ccccc2)c2ccccc2N1 (stereo unspecified)	none (no result: LRH-1 inv ag, NCOA1 inh, NCOA3 inh)
N#CCC[C@@H]1CC[C@]2(CCCN(Cc3ccncc3)C2)O1	none (no result: LRH-1 inv ag, NCOA1 inh, NCOA3 inh)
Cc1ccc(-c2cc(-c3ccc(C)cc3)[n+](-c3ccc(C(=O)[O-])cc3)c(-c3ccc(C)cc3)c2)cc1	none
CCOC(=O)[C@]12Cc3cc(Cl)ccc3[C@H]1N(C1CCCCC1)C(=O)c1ccccc12	LRH-1 inv ag 85 (no result: SRC2 inh, NR2F2 inh, NCOA1 inh, NCOA3 inh)
CCOc1ccc(-c2c(C)n(-c3ccc(OCC)cc3)c3[n+]2CCCCC3)cc1	NR2F2 inh 90, LRH-1 inv ag 88, NCOA1 inh 74, NCOA3 inh 82
N#CC(C#N)=Cc1ccc(O)c(O)c1	none
CCOC(=O)CC[C@@H]1CC[C@]2(CCCN(Cc3ccccn3)C2)O1	none (no result: LRH-1 inv ag, NCOA1 inh, NCOA3 inh)
CC(C)(C)NC(=O)CN1C(=O)[C@@H](Cc2c[nH]c3ccccc23)N=C(c2ccccc2)c2ccccc21	none (no result: LRH-1 inv ag, NCOA1 inh, NCOA3 inh)
c1ccc(Cn2nnnc2C2CN=C(c3ccccc3)c3ccccc3N2)cc1 (stereo unspecified)	none (no result: LRH-1 inv ag, NCOA1 inh, NCOA3 inh)
C=CCn1c(O)c(C=NC2CCN(Cc3ccccc3)CC2)c(=O)[nH]c1=O	none
COc1ccc(Cc2cn(C)c(N)n2)cc1	none (no result: LRH-1 inv ag, NCOA1 inh, NCOA3 inh)
COC(=O)C[C@]1(C(=O)OC)CN(C#N)N(c2ccc(Cl)cc2)C12c1ccccc1-c1ccccc12	SRC2 inh 91, NR2F2 inh 102, NCOA3 inh 67
Oc1ccc2c3c1O[C@H]1c4[nH]c5c(c4CC4(O)C(C2)N(CC2CC2)CCC314)CC1(O)[C@H]2Cc3ccc(O)c4c3[C@@]1(CCN2CC1CC1)C5O4 (stereo partly specified)	none (no result: LRH-1 inv ag, NCOA1 inh, NCOA3 inh)
CCC(=O)[C@@H](C)[C@@H](O)[C@H](C)C[C@@H](C)C1OC(=O)C[C@@]2(O)CC=C(C)C(O2)C(C)=CCCC[C@H](O[C@H]2C[C@@H](OC(N)=O)[C@H](O)[C@@H](C)O2)C=C[C@H](C)C[C@H]1C (stereo partly specified)	LRH-1 inv ag 85 (no result: SRC2 inh, NR2F2 inh, NCOA1 inh, NCOA3 inh)
CCOc1ccc(-n2c(-c3ccoc3)nc3ccccc3c2=O)cc1	none
COC(=O)[C@H]1C[C@@]2(C)c3ccccc3N[C@H]2N1	none (no result: LRH-1 inv ag, NCOA1 inh, NCOA3 inh)
Cc1ccc(-c2cc(-c3ccc(C)cc3)[n+](-c3ccccc3)c(-c3ccc(C)cc3)c2)cc1	LRH-1 inv ag 93, NCOA1 inh 65, NCOA3 inh 79 (no result: SRC2 inh, NR2F2 inh)
C=CCCC(NC(=O)OCc1ccccc1)P(=O)(Oc1ccccc1)Oc1ccccc1 (stereo unspecified)	none (no result: SRC2 inh, LRH-1 inv ag, NCOA1 inh, NCOA3 inh)
Cn1ncnc2c(=O)n(C)c(=O)nc1-2	LRH-1 inv ag 100, NCOA1 inh 88, NCOA3 inh 91 (no result: SRC2 inh, NR2F2 inh)
CC(=O)N1c2ccccc2C(c2ccccc2)=NCC1C(=O)NC1CCCCC1 (stereo unspecified)	none (no result: LRH-1 inv ag, NCOA1 inh, NCOA3 inh)
COC1=CC(=O)[C@]2(C=C1OC)OC[C@@H]1Oc3c(ccc4c3C=CC(C)(C)O4)C(=O)[C@@H]12	NR2F2 inh 73 (no result: LRH-1 inv ag, NCOA1 inh, NCOA3 inh)
COc1ccc(CCNC2CCCCC2)cc1	none
CC(=O)OCC12CC(OC(=O)CC(C)C)C(C)=CC1OC1C(O)C(OC(C)=O)C2(C)C12CO2 (stereo unspecified)	SRC2 inh 77, NR2F2 inh 92, LRH-1 inv ag 98, NCOA1 inh 95, NCOA3 inh 95
CCOC(=O)CC[C@@H]1CC[C@]2(CCCN(Cc3ccncc3)C2)O1	none (no result: LRH-1 inv ag, NCOA1 inh, NCOA3 inh)
O=C1C2CC=CCC2C(=O)N1SC(Cl)(Cl)Cl (stereo unspecified)	none (no result: LRH-1 inv ag, NCOA1 inh, NCOA3 inh)
Cc1c2ccncc2c(C)c2c1[nH]c1ccccc12	NCOA1 inh 64 (no result: SRC2 inh, NR2F2 inh)
CC1=CC(O)C(O)C2(C)C1CC1OC(=O)C(O)C3C(C)C(O)C4(O)OCC13C42 (stereo unspecified)	none (no result: SRC2 inh, NR2F2 inh)
O=C1/C(=C/c2ccccc2)C[C@@]2(O)[C@H]3Cc4ccc(O)c5c4[C@@]2(CCN3CC2CC2)C1O5 (stereo partly specified)	LRH-1 inv ag 84, NCOA1 inh 86, NCOA3 inh 83 (no result: SRC2 inh, NR2F2 inh)
C[C@H]1O[C@@H](OC2CC[C@]3(C=O)[C@H]4CC[C@]5(C)[C@@H](C6=CC(=O)OC6)CC[C@]5(O)[C@@H]4CC[C@]3(O)C2)CC2OC(C)(C)OC21 (stereo partly specified)	SRC2 inh 60, NR2F2 inh 75, LRH-1 inv ag 99, NCOA1 inh 81, NCOA3 inh 86
O=c1[nH]c(=O)n(CCC2=CCCCC2)c(O)c1C=NC1CCN(Cc2ccccc2)CC1	NR2F2 inh 52
CC(C)(C)c1cc(C=C(C#N)C#N)cc(C(C)(C)C)c1O	LRH-1 inv ag 76, NCOA3 inh 81
CN1CN(c2ccccc2)C2(CCN(CCCSc3ccccc3NC(=O)/C=C/c3ccccc3)CC2)C1=O	NR2F2 inh 39
COc1ccc2c(c1)/C(=C/c1cnc[nH]1)C(=O)N2	LRH-1 inv ag 82
